Nrf2 ARE act: Nrf2 pathway activation; Potency, µM (top dose mostly 46.1 µM), hits mostly activators; AID 624171; AREc32 ARE-luciferase reporter (MCF7-derived line), luminescence, 24 h; hit rate 0.31% among 410,000; note: nearly all actives have a fitted effect of over 65% in size
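Luminescent ARE reporter assay in AREc32_Fluc cells: overnight plating at 37 deg C, 24 hr compound incubation, Steady-Glo added, 30 min RT before reading.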
ELG1 DNA repair: ELG1-dependent DNA repair inhibition | HEK293T ELG1-luciferase reporter, luminescence, 16 h; DNA damage induced by 5-fluorouridine | Potency, µM (doses to about 46.1 µM), hits mostly inhibitors | hit rate 2.3% among 330,000 | AID 504467; note: nearly all actives have a fitted effect of over 55% in size
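DMSO vehicle served as the neutral condition. Each well held 2,000 cells given 5-fluorouridine plus compound; after 16 hr at 37 °C/5% CO2, ONE-Glo was added and luciferase measured 30 min later.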
BRCA1 expr up: activators of BRCA1 expression; Potency, µM (top dose mostly 46.1 µM), most hits filed as activators; hit rate 1.1% among 380,000; AID 624202; MCF7-BRCA1-FFLuc reporter, luminescence, 48 h; response scale: scaled: vehicle 0%, 10 µM genistein 100%; note: nearly all actives have a fitted effect of over 80% in size
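Cells: MCF7-BRCA1-FFLuc, 2000/well. Exposure: 48 h, 37 °C, 5% CO2. Read: luminescence, 15 min post-substrate. Controls: genistein 10 microM (maximal activation), DMSO (neutral).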
IL-2 act: activators of IL-2; IL-2 activation reporter assay, cell-based qHTS; stimulated with anti-CD3/CD4/CD28 beads; in transgenic mouse T cells; activation, % (series mostly up to about 46 µM); hit rate 0.065% among 360,000; AID 652025; in the data active = activation above about 50%; inconclusive = mostly about 30% to 49%
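Using fluorescent plate cytometry, EGFP and DsRed are detected in transgenic mouse T cells stimulated 18 h at 37 degrees C with antibody-coated beads after 60 min compound pretreatment.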
Large screens that a line does not name were inactive. Sampled rows, rich in hits. Any-hit rate of the full collection: about 3.1%. Unless noted, calls come from the whole dose curve; as a rule, active = well fitted curve in the direction sought with a large enough effect; inconclusive = small, poorly fitted or top-dose-only effect, or another doubt; inactive = no such curve, though single readings can be large; an effect the other way counts as inactive or inconclusive.

CCN(CCNC(=O)CS(=O)(=O)Cc1nc(-c2cccc(OC)c2)oc1C)c1ccccc1	ELG1 DNA repair 18µM
CC(=O)Nc1nc(C)c(-c2csc(Nc3ccc(O)cc3)n2)s1	Nrf2 ARE act inconclusive, ELG1 DNA repair inconclusive
COc1ccccc1/C=C/C=N/NC(=O)c1ccccn1	ELG1 DNA repair inconclusive, BRCA1 expr up 5µM
Oc1c(Br)cc(Br)cc1C=Nc1ccc2c(c1)OCCO2	ELG1 DNA repair inconclusive
CCOc1ccc(-c2noc(CCCC(=O)NC3CCCCC3)n2)cc1OC	none
COC(=O)c1sccc1NC(=O)Nc1cccc(OC)c1	none
O=C(NCCc1ccccc1F)c1cccc2cccnc12	Nrf2 ARE act inconclusive, ELG1 DNA repair inconclusive, BRCA1 expr up 2µM
CCOC(=O)N1CCC(NC(=O)c2cc3cc4cc(OC)ccc4nc3o2)CC1	ELG1 DNA repair 23µM
COc1cc(NC(=O)c2ncn(-c3ccccc3)n2)cc(OC)c1	none (no result: ELG1 DNA repair, BRCA1 expr up, IL-2 act)
CC(=O)C1=C(c2ccc(Cl)c(Cl)c2)N(C(C)=O)n2cnnc2S1	none (no result: ELG1 DNA repair, BRCA1 expr up, IL-2 act)
COc1ccccc1CNc1cc(-c2ccccc2)nc2nncn12	none (no result: ELG1 DNA repair, IL-2 act)
Cc1ccccc1-c1nc2c3c(-c4ccccc4)c(-c4ccccc4)oc3ncn2n1	none (no result: ELG1 DNA repair, BRCA1 expr up, IL-2 act)
CCc1ccc(-c2nnn(CCC#N)n2)cc1	ELG1 DNA repair inconclusive, BRCA1 expr up 13µM
Nc1nc(SCc2ccccc2)sc1C(=O)N1CCCCC1	BRCA1 expr up 2.2µM (no result: ELG1 DNA repair)
N#CC1=C(N)NC(SCC(=O)Nc2ccc(Br)cc2)=C(C#N)C12CCCCC2	ELG1 DNA repair 23µM
O=C1c2ccccc2S(=O)(=O)N1CC1CC(c2ccccc2Cl)=NO1 (configuration not stated)	ELG1 DNA repair inconclusive, BRCA1 expr up 5.01µM
CC1(C)C(=O)N(CC(=O)Nc2ccc(OC(F)(F)F)cc2)c2ccccc21	none (no result: ELG1 DNA repair, BRCA1 expr up, IL-2 act)
COc1ccc2[nH]c3c(c2c1)CCN1C(=O)C(CC(=O)NCC24CC5CC(CC(C5)C2)C4)C[C@H](C(=O)N2CCCCC2)[C@@]31C (some centres not stated)	ELG1 DNA repair 13µM
COc1ccc(NC(=O)CSc2nnc(-c3ccccc3)n2Cc2ccco2)c(OC)c1	ELG1 DNA repair 13µM
COc1ccc(C(=O)c2c(C(F)(F)F)oc3c2C(=O)c2ccccc2C3=O)cc1	ELG1 DNA repair 10.3µM
CC(C)(CNC(=O)c1ccc(-c2ccccc2Cl)o1)N1CCOCC1	ELG1 DNA repair inconclusive, BRCA1 expr up 10µM
COc1ccccc1N/C(N)=N/c1nc(CSc2ccc(C)cc2)cc(=O)[nH]1	ELG1 DNA repair 10µM
O=C(NN1C(=O)C2C(c3ccccc3)C=CC(c3ccccc3)C2C1=O)c1cccc(Br)c1 (configuration not stated)	Nrf2 ARE act 11.2µM
COc1cccc(C(=O)NCCSc2ccc(F)cc2)c1	ELG1 DNA repair inconclusive, BRCA1 expr up 11µM
CCOc1ccc2nc(N3CCN(C(=O)c4ccc5c(c4)CCCC5)CC3)sc2c1	none (no result: ELG1 DNA repair, BRCA1 expr up, IL-2 act)
Cc1ccc(C(=O)Nc2ccc(S(=O)(=O)N3CCOCC3)cc2)cc1	none
CN=c1scc(-c2ccc(OC)cc2)n1/N=C(\C)c1cccnc1	ELG1 DNA repair 18.3µM
Cc1nc(-c2ccc(C)c(S(=O)(=O)N3CCC(C(=O)NCc4ccc(F)cc4)CC3)c2)no1	none (no result: ELG1 DNA repair, BRCA1 expr up, IL-2 act)
CCOc1ccc(C2C(C(N)=O)=C(C)Nc3nc(-c4ccc(OC)cc4)nn32)cc1 (configuration not stated)	none (no result: ELG1 DNA repair, BRCA1 expr up, IL-2 act)
Cc1ccc(Nc2c(-c3ccc(C)s3)nc3cccc(C)n23)cc1	none (no result: Nrf2 ARE act, ELG1 DNA repair, IL-2 act)
COc1cccc(-c2csc(NNC(=O)c3cccs3)n2)c1	none
CNC(=S)N1N=C(c2ccc(C)cc2)CC1c1ccc(Cl)cc1 (configuration not stated)	ELG1 DNA repair 16µM
COc1ccccc1/C=N/N1CCN(c2ccc(Cl)cc2)CC1	none
CCN(CC(=O)Nc1ccc(NC(C)=O)cc1)C(=O)/C=C/c1cn(-c2ccccc2)nc1-c1ccc(C)cc1	ELG1 DNA repair 8.2µM
CC(C)Oc1ccccc1/C=N/Nc1ccccc1[N+](=O)[O-]	Nrf2 ARE act 10µM
COC(=O)c1cn(-c2ccccc2)nc1-c1ccncc1	none
CCn1c(SC(C)C(=O)NCc2ccco2)nnc1-c1ccccc1 (configuration not stated)	none (no result: Nrf2 ARE act, ELG1 DNA repair, IL-2 act)
COc1ccccc1/C=C/C=N/NC(=O)c1cnccn1	ELG1 DNA repair inconclusive
Cc1oncc1-c1cn2ccccc2n1	ELG1 DNA repair inconclusive
O=C(c1ccc(Cl)c(S(=O)(=O)N2CCCCCC2)c1)N1CCN(c2ccccc2O)CC1	ELG1 DNA repair 16µM
COc1cccc(NC(=O)COC(=O)c2cc(S(=O)(=O)N3CCOCC3)ccc2C)c1	ELG1 DNA repair 16.4µM
Cc1cccc(N2CCN(C(=O)C3CCCN(S(=O)(=O)c4ccc(Br)s4)C3)CC2)c1C (configuration not stated)	none (no result: ELG1 DNA repair, BRCA1 expr up, IL-2 act)
CCOC(=O)[C@]12CCC=C1N(Cc1ccc(Cl)cc1Cl)C(=O)[C@H](CC(=O)N1CCC(c3ccccc3)CC1)C2	none (no result: ELG1 DNA repair)
CCOC(=O)CCc1c(C)nc2cc(-c3cc(OC)cc(OC)c3)[nH]n2c1=O	none (no result: ELG1 DNA repair, IL-2 act)
CCN(CC)C(=O)[C@H]1CC(CC(=O)NCC23CC4CC(CC(C4)C2)C3)C(=O)N2CCc3c([nH]c4ccc(OC)cc34)[C@]12C (some centres not stated)	ELG1 DNA repair 23µM
COc1ccc(NC(=O)CCc2nnc3n(Cc4ccccc4Cl)c(=O)c4ccccc4n23)cc1	none (no result: ELG1 DNA repair, BRCA1 expr up, IL-2 act)
CCOc1ccc(-c2nnc(SCC(=O)NCc3ccc(Cl)cc3)o2)cc1	none (no result: ELG1 DNA repair, IL-2 act)
Cc1ccc(CN(Cc2cccn2-c2nnc(N3CCCC3=O)s2)C(=O)Nc2ccccc2Cl)cc1	none (no result: ELG1 DNA repair, BRCA1 expr up, IL-2 act)
COc1ccc(CN2CCN(C(=O)c3cc(-c4cccnc4)nc4ccc(Cl)cc34)CC2)c(OC)c1OC	ELG1 DNA repair 9.2µM
CCOC(=O)c1cccc(NC(=O)c2oc3c(c2C)-c2nn(CC)cc2CC3)c1	none (no result: ELG1 DNA repair, BRCA1 expr up, IL-2 act)
O=C(Nc1ccc(Cl)c(Cl)c1)Nc1cc(C(=O)NC2CC2)ccc1Cl	ELG1 DNA repair 26µM (no result: Nrf2 ARE act, BRCA1 expr up, IL-2 act)
Cn1nc(C(F)(F)F)cc1C(=O)Nc1ccc(Cl)cc1	none
Cc1ccc(COc2ccc(C)nc2[N+](=O)[O-])cc1	ELG1 DNA repair inconclusive, BRCA1 expr up 4.47µM
Nc1c(C(=O)N/N=C/c2ccc(F)cc2)oc2nc(-c3ccccc3)cc(-c3ccco3)c12	IL-2 act 230
CCOC(=O)c1c(NC(=O)C(=O)N/N=C/c2ccc(OCC)cc2)sc2c1CCCCC2	none
COc1ccc(C(=O)Nc2ccc(C3=NNC(=O)CC3C)cc2NC(=O)c2ccc(OC)cc2)cc1 (configuration not stated)	ELG1 DNA repair 16µM
COCCN(C(=O)Cc1cccs1)c1nnc(-c2cccnc2)s1	none
CC(=O)N/C(=C\c1ccccc1)C(=O)OCc1cccc(S(=O)(=O)N(C)C)c1	ELG1 DNA repair 7.3µM
CC(I)CCC(C)[n+]1cccc(I)c1 (configuration not stated)	none (no result: Nrf2 ARE act, ELG1 DNA repair, IL-2 act)
CC(=O)c1ccc(N2CCN(C(=O)c3nn(Cc4ccccc4)c(=O)c4ccccc34)CC2)cc1	ELG1 DNA repair 9.2µM
Cc1cc(O)c(CN2CCN(S(=O)(=O)c3cccs3)CC2)cc1C(C)C	ELG1 DNA repair 11µM
CC(=O)Nc1ccc(NC(=O)c2cc(-c3ccc(C)c(C)c3O)n[nH]2)cc1	none
